# Of roughly 7,900 targets only a part is listed; those with a hit were picked by preference. About 0.6% of all pairs of compound and target were hits. Values without a mark were called inactive.
# How the values were obtained:
# Assay in all cases: log2 fold change, soluble protein after heating vs DMSO (PISA); higher = thermal stabilisation; K562 cells, 10 uM, 30 min; active = over 0.2 and 3.5 SD of the protein, either way, in both replicates (recomputed)
# [1] = compound: CC1=C(C=C(C=C1)NC(=O)C2=CC(=CC=C2)C(C)(C)C#N)NC3=CC4=C(C=C3)N=CN(C4=O)C
# Method in brief: (§1)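 Aliquots of K562 cells (2×10^6 cells/mL) treated with 10 μM compound for 30 min were heated for 3 min over 48°C-58°C. After pooling and extraction in PBS with 0.5% NP-40 at 4°C, soluble protein from a 21,000xg, 90 min spin was quantified by TMTpro 16plex LC-MS/MS with channel sums equalised. Thermal stability is expressed against control samples, from duplicates, as a log2 fold change.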
# [2] = compound: CC1=C(C=C(C=C1)NC(=O)C2=CC(=CC=C2)N(C)C)NC(=O)C3=CC=C(C=C3)O
# Method in brief: as §1
# [3] = compound: CC1=CC=C(C=C1)SC2=C3C=C(SC3=CN=C2)C(=O)N
# Method in brief: as §1
# [4] = compound: CC1=NC(=CC=C1)C2=C(N=C(N2)C(C)(C)C)C3=CC4=NC=CN=C4C=C3
# Method in brief: as §1
# [5] = compound: CCCCN(Cc1ccc(C(=O)NO)cc1)C(=O)Nc1ccccc1 [Nexturastat A]
# Method in brief: as §1
# [6] = compound: CCCS(=O)(=O)Nc1ccc(F)c(C(=O)c2c[nH]c3ncc(-c4ccc(Cl)cc4)cc23)c1F [vemurafenib]
# Method in brief: as §1
# [7] = compound: CCCS(=O)(=O)Nc1ccc(F)c(C(=O)c2c[nH]c3ncc(Cl)cc23)c1F
# Method in brief: as §1
# [8] = compound: CCCc1cc(C)[nH]c(=O)c1CNC(=O)c1cc(-c2ccnc(N3CCN(C)CC3)c2)cc2c1cnn2C(C)C
# Method in brief: as §1
# [9] = compound: CCN(CC)Cc1ccc2cc(COC(=O)Nc3ccc(C(=O)NO)cc3)ccc2c1 [givinostat]
# Method in brief: as §1
# [10] = compound: CCN(CCCOc1ccc2c(Nc3cc(CC(=O)Nc4cccc(F)c4)[nH]n3)ncnc2c1)CCOP(=O)(O)O [barasertib]
# Method in brief: as §1
# [11] = compound: CC[C@@H]1C(=O)N(C)c2cnc(Nc3ccc(C(=O)NC4CCN(C)CC4)cc3OC)nc2N1C1CCCC1
# Method in brief: as §1
# [12] = compound: CC[C@@H]1C(=O)N(C)c2cnc(Nc3ccc(C(=O)N[C@H]4CC[C@H](N5CCN(CC6CC6)CC5)CC4)cc3OC)nc2N1C(C)C [volasertib]
# Method in brief: as §1
# [13] = compound: CC[C@H](C)N1C=C(C2=C(C=C(C=C21)C3=CN=C(C=C3)N4CCNCC4)C(=O)NCC5=C(C=C(NC5=O)C)C)C
# Method in brief: as §1
# [14] = compound: CC[C@H](C)[C@@H](C(=O)N[C@@H]([C@@H](C)O)C(=O)N[C@@H](CC(C)C)C(=O)[C@]1(CO1)C)NC(=O)[C@H]([C@@H](C)CC)N(C)C(=O)C [epoxomicin]
# Method in brief: as §1
# [15] = compound: CCn1c(C(=O)N(C2CC2)C2CC2)cc2c3c(ncn3C)c(Nc3cc(C)n(C)n3)nc21
# Method in brief: as §1
# [16] = compound: CCn1cc(-c2ccnc3[nH]c(-c4cccc(CN(C)C)c4)cc23)c(-c2ccc(NC(=O)N(C)C)cc2)n1
# Method in brief: as §1
# [17] = compound: CN(C)CC(=O)Nc1ccc2[nH]c(=O)c3ccccc3c2c1
# Method in brief: as §1
# [18] = compound: CN(CCOC1=CC=C(C=C1)C[C@H]2C(=O)NC(=O)S2)C3=CC=CC=N3 (racemic) [rosiglitazone]
# Method in brief: as §1
# [19] = compound: CN1C2=C(C3=C1C(=O)N(N=C3)CC4=CC(=CC=C4)N)SC(=C2)S(=O)C
# Method in brief: as §1
# [20] = compound: CN1CCC(CNc2ccc3ncc(-c4cccc(OC(F)(F)F)c4)n3n2)CC1
# Method in brief: as §1
# Sequence of UniProt O43861 (O43861 whole entry, looked up): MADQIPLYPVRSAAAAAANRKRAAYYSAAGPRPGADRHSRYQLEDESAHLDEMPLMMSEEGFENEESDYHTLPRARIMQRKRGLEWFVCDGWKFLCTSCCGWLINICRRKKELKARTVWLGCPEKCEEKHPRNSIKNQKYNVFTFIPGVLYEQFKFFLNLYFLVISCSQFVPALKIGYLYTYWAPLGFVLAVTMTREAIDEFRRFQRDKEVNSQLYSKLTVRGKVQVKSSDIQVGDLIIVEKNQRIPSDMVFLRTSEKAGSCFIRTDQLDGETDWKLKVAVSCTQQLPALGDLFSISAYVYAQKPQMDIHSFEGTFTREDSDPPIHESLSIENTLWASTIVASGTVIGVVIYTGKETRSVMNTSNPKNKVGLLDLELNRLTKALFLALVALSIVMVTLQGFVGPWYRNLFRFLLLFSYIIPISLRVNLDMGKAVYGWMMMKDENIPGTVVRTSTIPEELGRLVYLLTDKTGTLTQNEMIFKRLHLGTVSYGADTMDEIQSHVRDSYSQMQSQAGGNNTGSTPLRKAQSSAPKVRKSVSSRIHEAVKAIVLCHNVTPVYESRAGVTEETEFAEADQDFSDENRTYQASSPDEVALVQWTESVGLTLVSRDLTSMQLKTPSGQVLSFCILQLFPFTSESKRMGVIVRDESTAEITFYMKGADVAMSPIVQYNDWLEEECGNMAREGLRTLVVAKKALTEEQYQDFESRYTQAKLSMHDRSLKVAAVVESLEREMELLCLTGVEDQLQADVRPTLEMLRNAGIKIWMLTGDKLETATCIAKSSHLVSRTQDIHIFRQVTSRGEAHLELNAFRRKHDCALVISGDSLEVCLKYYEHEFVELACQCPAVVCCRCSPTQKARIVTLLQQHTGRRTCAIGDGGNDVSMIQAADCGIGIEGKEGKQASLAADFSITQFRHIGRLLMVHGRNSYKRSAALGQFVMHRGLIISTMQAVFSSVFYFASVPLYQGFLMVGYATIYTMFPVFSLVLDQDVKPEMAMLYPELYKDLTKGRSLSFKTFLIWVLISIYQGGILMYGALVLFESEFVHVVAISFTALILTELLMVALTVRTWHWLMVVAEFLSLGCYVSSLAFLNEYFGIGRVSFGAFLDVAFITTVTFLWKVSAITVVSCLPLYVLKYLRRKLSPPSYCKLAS
# Sequence of UniProt Q92934 (Q92934 whole entry, looked up): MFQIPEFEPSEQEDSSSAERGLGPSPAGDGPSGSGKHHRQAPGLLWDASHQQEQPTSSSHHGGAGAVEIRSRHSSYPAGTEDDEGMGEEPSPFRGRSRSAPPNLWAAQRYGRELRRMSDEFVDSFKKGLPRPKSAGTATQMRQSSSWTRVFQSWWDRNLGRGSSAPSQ
# Sequence of UniProt Q53FZ2 (Q53FZ2 whole entry, looked up): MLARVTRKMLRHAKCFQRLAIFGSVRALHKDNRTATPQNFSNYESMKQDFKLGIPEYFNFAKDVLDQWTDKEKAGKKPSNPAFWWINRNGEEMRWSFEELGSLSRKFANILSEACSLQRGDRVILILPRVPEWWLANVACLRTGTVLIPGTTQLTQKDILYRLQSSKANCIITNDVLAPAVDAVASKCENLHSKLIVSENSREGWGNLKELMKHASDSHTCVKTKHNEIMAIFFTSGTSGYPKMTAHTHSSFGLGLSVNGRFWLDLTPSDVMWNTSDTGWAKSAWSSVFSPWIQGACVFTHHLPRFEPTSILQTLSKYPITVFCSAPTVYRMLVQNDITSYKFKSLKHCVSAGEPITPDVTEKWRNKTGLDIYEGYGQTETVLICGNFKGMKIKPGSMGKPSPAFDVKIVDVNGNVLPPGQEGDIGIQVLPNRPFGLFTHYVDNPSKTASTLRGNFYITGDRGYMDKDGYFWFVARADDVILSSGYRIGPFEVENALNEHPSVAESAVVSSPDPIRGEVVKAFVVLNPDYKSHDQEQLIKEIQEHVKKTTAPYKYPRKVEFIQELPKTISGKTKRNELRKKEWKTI
# Sequence of UniProt O00170 (O00170 whole entry, looked up): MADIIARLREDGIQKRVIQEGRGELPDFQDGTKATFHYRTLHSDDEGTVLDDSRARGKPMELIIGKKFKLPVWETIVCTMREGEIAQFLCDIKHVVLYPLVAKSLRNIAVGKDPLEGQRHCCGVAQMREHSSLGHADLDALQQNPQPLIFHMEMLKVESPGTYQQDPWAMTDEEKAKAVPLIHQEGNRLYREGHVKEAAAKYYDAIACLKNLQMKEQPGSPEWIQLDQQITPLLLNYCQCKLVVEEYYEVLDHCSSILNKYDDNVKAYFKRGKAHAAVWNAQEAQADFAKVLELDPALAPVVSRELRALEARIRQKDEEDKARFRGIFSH
# Sequence of UniProt P35612 (P35612 whole entry, looked up): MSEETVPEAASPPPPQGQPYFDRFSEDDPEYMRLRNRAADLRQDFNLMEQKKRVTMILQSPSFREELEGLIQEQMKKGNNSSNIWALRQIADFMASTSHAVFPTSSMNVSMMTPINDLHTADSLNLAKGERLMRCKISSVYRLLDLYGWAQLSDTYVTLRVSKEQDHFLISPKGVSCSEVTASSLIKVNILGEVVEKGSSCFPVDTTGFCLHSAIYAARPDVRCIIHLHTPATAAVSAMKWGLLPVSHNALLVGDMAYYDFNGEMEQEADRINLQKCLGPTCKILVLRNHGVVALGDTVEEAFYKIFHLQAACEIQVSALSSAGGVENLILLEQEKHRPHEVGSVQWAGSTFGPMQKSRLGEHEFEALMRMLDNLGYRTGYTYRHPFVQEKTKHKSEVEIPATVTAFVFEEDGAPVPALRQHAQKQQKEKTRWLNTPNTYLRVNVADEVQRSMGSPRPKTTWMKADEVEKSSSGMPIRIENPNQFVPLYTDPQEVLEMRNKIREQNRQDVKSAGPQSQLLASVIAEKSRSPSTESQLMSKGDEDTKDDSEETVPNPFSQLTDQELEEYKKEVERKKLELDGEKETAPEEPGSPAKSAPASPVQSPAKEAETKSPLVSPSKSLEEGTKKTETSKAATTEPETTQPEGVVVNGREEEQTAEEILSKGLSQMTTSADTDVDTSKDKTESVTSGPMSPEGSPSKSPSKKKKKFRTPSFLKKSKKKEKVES
# Sequence of UniProt Q92685 (Q92685 whole entry, looked up): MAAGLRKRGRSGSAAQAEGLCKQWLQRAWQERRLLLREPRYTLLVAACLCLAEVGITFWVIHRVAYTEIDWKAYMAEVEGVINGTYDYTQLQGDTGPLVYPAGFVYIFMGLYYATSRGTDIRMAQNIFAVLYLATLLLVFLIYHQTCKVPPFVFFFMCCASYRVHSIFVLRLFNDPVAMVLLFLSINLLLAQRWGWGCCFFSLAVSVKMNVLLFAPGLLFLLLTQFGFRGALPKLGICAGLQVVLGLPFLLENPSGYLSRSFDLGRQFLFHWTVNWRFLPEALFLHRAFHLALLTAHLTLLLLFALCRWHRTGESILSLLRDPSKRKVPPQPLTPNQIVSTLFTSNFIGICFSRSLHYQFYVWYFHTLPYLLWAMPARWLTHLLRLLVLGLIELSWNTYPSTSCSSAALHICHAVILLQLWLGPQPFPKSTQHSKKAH
# Sequence of UniProt Q99943 (Q99943 whole entry, looked up): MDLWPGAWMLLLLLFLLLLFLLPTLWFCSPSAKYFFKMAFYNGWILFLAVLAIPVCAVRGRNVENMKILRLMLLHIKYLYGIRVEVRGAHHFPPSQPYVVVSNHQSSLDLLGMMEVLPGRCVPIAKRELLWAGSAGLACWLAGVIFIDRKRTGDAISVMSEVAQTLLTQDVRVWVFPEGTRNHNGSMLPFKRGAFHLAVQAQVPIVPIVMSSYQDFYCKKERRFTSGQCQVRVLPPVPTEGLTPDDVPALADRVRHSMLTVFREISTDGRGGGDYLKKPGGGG
# Sequence of UniProt P98196 (P98196 whole entry, looked up): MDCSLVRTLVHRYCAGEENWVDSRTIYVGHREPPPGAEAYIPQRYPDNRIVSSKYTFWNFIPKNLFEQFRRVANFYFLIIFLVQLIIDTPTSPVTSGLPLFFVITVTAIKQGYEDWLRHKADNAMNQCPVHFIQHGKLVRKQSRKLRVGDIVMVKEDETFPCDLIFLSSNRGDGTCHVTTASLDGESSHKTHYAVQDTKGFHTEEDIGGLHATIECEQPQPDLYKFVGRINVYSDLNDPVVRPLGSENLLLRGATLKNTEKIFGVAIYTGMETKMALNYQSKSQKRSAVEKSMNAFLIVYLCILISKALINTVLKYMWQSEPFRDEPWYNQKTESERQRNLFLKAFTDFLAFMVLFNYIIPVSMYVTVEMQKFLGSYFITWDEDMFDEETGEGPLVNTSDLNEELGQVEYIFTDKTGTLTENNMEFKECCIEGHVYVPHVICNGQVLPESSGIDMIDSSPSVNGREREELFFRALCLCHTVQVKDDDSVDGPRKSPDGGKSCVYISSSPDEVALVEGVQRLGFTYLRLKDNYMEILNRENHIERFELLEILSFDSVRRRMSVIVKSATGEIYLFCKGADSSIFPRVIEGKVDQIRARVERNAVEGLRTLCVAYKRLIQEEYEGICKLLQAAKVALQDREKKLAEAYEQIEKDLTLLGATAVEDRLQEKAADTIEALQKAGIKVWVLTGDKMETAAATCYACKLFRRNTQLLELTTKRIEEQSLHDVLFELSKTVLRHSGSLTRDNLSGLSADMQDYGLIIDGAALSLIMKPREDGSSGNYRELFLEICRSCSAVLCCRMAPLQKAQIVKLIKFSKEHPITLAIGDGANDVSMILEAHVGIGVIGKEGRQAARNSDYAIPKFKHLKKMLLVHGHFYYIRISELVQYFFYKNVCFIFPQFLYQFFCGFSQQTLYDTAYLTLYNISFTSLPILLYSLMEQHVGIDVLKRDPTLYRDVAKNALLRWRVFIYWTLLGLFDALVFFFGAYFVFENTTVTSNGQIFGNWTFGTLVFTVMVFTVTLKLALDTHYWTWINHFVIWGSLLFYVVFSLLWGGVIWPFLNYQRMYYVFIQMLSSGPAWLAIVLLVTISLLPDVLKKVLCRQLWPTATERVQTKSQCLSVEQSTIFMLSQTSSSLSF
Target,log2 fold change [1],log2 fold change [2],log2 fold change [3],log2 fold change [4],log2 fold change [5],log2 fold change [6],log2 fold change [7],log2 fold change [8],log2 fold change [9],log2 fold change [10],log2 fold change [11],log2 fold change [12],log2 fold change [13],log2 fold change [14],log2 fold change [15],log2 fold change [16],log2 fold change [17],log2 fold change [18],log2 fold change [19],log2 fold change [20]
ACSM3 (UniProt Q53FZ2),-0.069,-0.056,0.019,-0.029,-0.096,0.033,0.036,0.018,0.039,0.103,0.021,-0.092,0.062,0.146,-0.03,-0.02,0.154,0.046,-0.099,-0.145
BAD (UniProt Q92934),-0.198,0.007,-0.021,-0.051,-0.324 (active),-0.076,-0.037,0.05,-0.133,-0.003,-0.043,0.038,0.085,-0.086,0.014,0.022,-0.125,0.059,-0.069,-0.006
ATP11A (UniProt P98196),-0.033,-0.022,-0.039,-0.007,-0.005,0.032,-0.027,-0.035,-0.007,-0.033,0.266,0.058,-0.094,0.001,0.026,-0.022,0.031,0.045,-0.083,0.084
ALG3 (UniProt Q92685),0.108,0.002,0.113,0.376 (active),0.008,-0.076,0.123,-0.079,-0.09,0,0.005,-0.164,0.02,0.039,-0.022,-0.037,-0.002,0.049,-0.028,0.033
ALDH2 (UniProt P05091),0.089,0.03,0.039,0.029,-0.264 (active),0.044,-0.011,-0.012,0.016,0.003,-0.025,0.06,-0.009,-0.038,-0.017,-0.042,0.029,0.058,-0.048,-0.006
AARSD1 isoform 3 (UniProt Q9BTE6),0.016,-0.04,-0.003,0.034,-0.077,0.003,0.122,0.03,-0.273 (active),0.032,-0.081,-0.27 (active),0.019,0.083,0.009,-0.01,0.037,0.05,0.02,0.021
AGPAT1 (UniProt Q99943),-0.037,-0.029,-0.014,-0.03,-0.052,0.017,-0.004,0.004,0.005,0.047,-0.032,-0.243 (active),0.015,-0.056,-0.007,-0.006,0.032,-0.011,-0.102,0.315 (active)
ADD2 (UniProt P35612),-0.014,0.018,-0.01,0.002,0.026,-0.03,-0.002,0.01,-0.007,-0.011,0.037,0.031,-0.044,0.006,0.025,-0.043,-0.038,0.003,-0.02,0.008
ATP1B3 (UniProt P54709),0,-0.015,-0.02,0.046,-0.065,0.005,-0.036,-0.018,-0.055,-0.021,0.06,0.094,-0.022,-0.033,0.04,-0.028,0.012,-0.011,-0.063,0.168
ACAP2 (UniProt Q15057),-0.046,0,-0.038,0.033,0,0.046,0.057,-0.04,0.028,0,-0.034,-0.192,0.066,-0.002,-0.007,-0.015,0.065,0.023,-0.004,0.063
APPL1 (UniProt Q9UKG1),0.012,0.008,0.035,0.015,-0.032,0.066,0.017,-0.033,0.039,0.02,-0.149,-0.317 (active),0.058,-0.044,0.038,-0.021,0.02,0.044,-0.113,-0.065
AARS2 (UniProt Q5JTZ9),-0.003,-0.047,0.017,0.079,-0.015,0.045,0.04,0.049,0.05,0.058,0.001,-0.199,0.023,0.023,-0.015,-0.05,0.031,0.054,-0.062,-0.312 (active)
ATP9B (UniProt O43861),-0.185,-0.007,-0.054,0.061,0.013,-0.05,0.01,-0.03,0.085,0.013,-0.002,-0.15,-0.125,0.055,-0.204,-0.023,0.013,0.08,0.013,-0.109
AIP (UniProt O00170),0.014,-0.074,0.032,0.07,-0.07,0.071,0.088,0.065,0.043,0.031,-0.115,-0.372 (active),0.054,0.172,-0.006,-0.051,0.057,0.053,-0.085,-0.047
ACSL4 (UniProt O60488),0.018,-0.051,0.418 (active),-0.002,0.233,0.021,0.104,0.053,0.047,0.034,-0.15,-0.276,-0.051,0.024,-0.098,-0.029,0.092,1.17 (active),0.051,-0.229
ACBD6 (UniProt Q9BR61),0.039,-0.04,0.139,0.067,0.28,0.029,0.022,0.127,-0.011,0.018,-0.032,-0.473 (active),0.103,0.05,0.01,-0.11,0.141,0.363,-0.099,0.046

# Source: the supplement of paper PMC10849652
